Mdm2-MdmX inh: inhibitors of human Mdm2/MdmX interaction; actives 3% (n = 330,000); O15151+Q00987; inhibition, % at 8 µM; SaOS-2 split-luciferase Mdm2/MdmX complementation, luminescence; AID 485346;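 active means inhibition of at least 50% at 8 µM in the primary screen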
Target sequence (O15151 whole entry, looked up): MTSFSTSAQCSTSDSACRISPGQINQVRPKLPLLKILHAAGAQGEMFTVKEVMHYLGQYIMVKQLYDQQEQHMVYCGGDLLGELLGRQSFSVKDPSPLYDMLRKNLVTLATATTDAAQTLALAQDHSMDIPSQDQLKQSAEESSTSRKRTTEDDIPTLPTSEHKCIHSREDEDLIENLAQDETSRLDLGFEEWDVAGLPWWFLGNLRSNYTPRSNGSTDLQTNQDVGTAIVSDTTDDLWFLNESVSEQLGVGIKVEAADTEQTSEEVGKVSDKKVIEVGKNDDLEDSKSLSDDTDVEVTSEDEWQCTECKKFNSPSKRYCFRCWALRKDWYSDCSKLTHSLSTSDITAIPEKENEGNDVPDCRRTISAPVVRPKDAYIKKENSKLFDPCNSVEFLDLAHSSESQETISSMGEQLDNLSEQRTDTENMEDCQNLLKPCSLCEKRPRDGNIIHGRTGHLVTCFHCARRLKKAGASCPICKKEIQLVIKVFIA
Target sequence (Q00987 whole entry, looked up): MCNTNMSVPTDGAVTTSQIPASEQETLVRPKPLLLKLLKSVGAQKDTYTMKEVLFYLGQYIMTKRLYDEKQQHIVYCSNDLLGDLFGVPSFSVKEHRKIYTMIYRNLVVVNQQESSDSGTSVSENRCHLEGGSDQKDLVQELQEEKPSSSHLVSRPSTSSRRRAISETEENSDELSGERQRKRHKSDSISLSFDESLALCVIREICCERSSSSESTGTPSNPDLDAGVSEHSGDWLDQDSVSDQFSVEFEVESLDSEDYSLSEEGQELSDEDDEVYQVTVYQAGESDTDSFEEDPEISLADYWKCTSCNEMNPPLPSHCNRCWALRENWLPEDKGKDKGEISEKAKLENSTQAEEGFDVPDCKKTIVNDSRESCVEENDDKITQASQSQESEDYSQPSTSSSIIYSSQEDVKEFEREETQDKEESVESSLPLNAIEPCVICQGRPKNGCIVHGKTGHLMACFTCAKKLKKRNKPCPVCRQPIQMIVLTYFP
TIM10 inh: growth inhibitors of TIM10 yeast strain; AID 463195; S. cerevisiae TIM10 strain growth, BacTiter-Glo luminescence, 24 h; actives 1.4% (n = 330,000); inhibition, % at 10 µM;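 active means inhibition of 40% or more at the single tested concentration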;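 further: wild-type TIM10 isogenic control strain grown at permissive 25 °C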
MPTP block: permeability transition pore inhibition; isolated mouse mitochondria, Ca2+ swelling absorbance, 30 min; inhibition, % at 10 µM; actives 1.4% (n = 360,000); AID 602449;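 active means inhibition of 50% or more, scaled per plate between neutral and stimulator controls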;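 further: 0% = DMSO wells given calcium and 100% = 1 mM EGTA wells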
tim23-1 inh: growth inhibitors of tim23-1 mutant yeast. inhibition, % at 20 µM. actives 1.3% (n = 330,000). S. cerevisiae tim23-1 growth, BacTiter-Glo luminescence, 24 h;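 active means growth inhibition of the mutant yeast at or above 50%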;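 further: temperature-sensitive mutant grown at 25 °C; plate controls were DMSO-treated mutant yeast for no effect and medium wells lacking yeast for full effect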
tim10-1 inh: tim10-1 yeast growth inhibition. S. cerevisiae tim10-1 ts strain growth, BacTiter-Glo, 24 h. inhibition, % at 20 µM. actives 2.2% (n = 330,000);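 active means inhibition of at least 40%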;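 further: mutant grown at 25 °C; 0% = DMSO wells with yeast and 100% = wells holding no yeast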
Mdm2-MdmX conf: confirmation of human Mdm2/MdmX interaction inhibitors; shares compounds with Mdm2-MdmX inh; Mdm2-MdmX binding, luminescent assay; inhibition, % at 8 µM; actives 55% (n = 10,000); in the data active means inhibition above about 40%
Full FLuc ctr: inhibits full-length luciferase, flagging false Mdm2/MdmX hits; inhibition, % at 8 µM; AID 504607; shares compounds with Mdm2-MdmX inh; actives 77% (n = 6,200); SaOS-2 full-length luciferase counterscreen, luminescence;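 active means mean inhibition at 8 µM reaching about 37%, which flags the compound as non-specific, limit read from the data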;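 further: p53-null SaOS-2 cells with luciferase driven by a doxycycline-inducible promoter; compound on cells about two nights before reading with doxycycline added after day one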
* marks the source's active call; other numbers are inactive results; . = not tested or not shown. Compounds with a hit are over-represented: about 6.3% of the library has one in this group of screens.

SMILES	Mdm2-MdmX inh	TIM10 inh	MPTP block	tim23-1 inh	tim10-1 inh	Mdm2-MdmX conf	others
O=[N+]([O-])c1ccc2ncnc(Nc3ccc4c(c3)OCCO4)c2c1	56*	5	0	13	16	58*	Full FLuc ctr=30
Cc1ccc2[nH]c(=O)c(C3C(C#N)=C(N)Oc4c3ccc3cccnc43)cc2c1 (centres undefined)	57*	12	1	-6	29	42*	Full FLuc ctr=44*
COc1ccc(N2CCN(C(=O)c3cc(-c4cc(OC)ccc4OC)nc4ccccc34)CC2)cc1	35	14	0	21	32	.
CCCCn1c(=N)n(CC(O)c2ccccc2)c2ccccc21 (centres undefined)	-33	-5	1	12	-8	.
COC(=O)CCC(=O)NS(=O)(=O)c1ccc(N=NN2CCOCC2)cc1	3	-1	0	17	-2	.
N#C/C(=C/c1ccc(Br)o1)C(N)=S	76*	18	.	49	29	43*	Full FLuc ctr=64*
Cn1c(=O)cc(OCCCC(=O)NCc2ccc(F)cc2Cl)c2ccccc21	57*	2	2	-7	14	20
O=C1CC(c2ccco2)Cc2c1cnn2-c1nc2ccccc2s1 (centres undefined)	50*	11	-4	-3	0	6
Cn1ccc2cc(-c3ccc4ncnc(NCc5cccs5)c4c3)ccc21	64*	17	0	44	25	57*	Full FLuc ctr=25
CCCCOc1ccc(C(=O)NCC(=O)N2CCN(Cc3ccc4c(c3)OCO4)CC2)cc1	20	25	0	21	13	.
O=C(NC1CCCCC1)c1cccc2c1C(=O)c1ccc(-c3ccc(OC(F)(F)F)cc3)cc1S2(=O)=O	71*	-6	0	-16	-9	29	Full FLuc ctr=79*
COc1cc2c(c(OC)c1OC)-c1ccc(OC)c(=O)cc1[C@@H](N(C)CC#CCO)CC2	51*	6	0	4	-3	53*	Full FLuc ctr=117*
Cc1cccc(NC(=O)c2nc[nH]c2C(=O)Nc2ccccc2F)c1	.	.	-1	.	.	.
COc1ccc(C(=O)N/N=C(\Cc2ncc[nH]2)c2ccccc2)cc1	54*	4	0	33	25	42*	Full FLuc ctr=26
Cc1ccccc1NC(=O)c1[nH]cnc1C(=O)NN	-23	2	0	8	22	.
CCN(CC)S(=O)(=O)c1ccc(N/N=C/c2cc(OC)c(OC)cc2OC)nc1	21	-29	2	-40	-16	.
Cc1ccc(NC(=O)/C=C/c2cccc(C(F)(F)F)c2)cc1	24	-5	17	-5	-27	.
O=C(NNC1=C(C(=O)C(F)(F)F)CCC1)c1cccc(Cl)c1	61*	-75	38	-6	-40	36	Full FLuc ctr=65*
CCCC[C@@H](CN[C@H](C)CNC)NCC1CCC(C(C)(C)C)CC1 (some centres undefined)	100*	-8	.	-6	-4	97*	Full FLuc ctr=56*
Cn1nnnc1SCSc1nnnn1C	2	7	5	7	3	.
O=S(=O)(Nc1ccc(S(=O)(=O)Nc2ccccc2)cc1)c1ccccc1	-5	-4	1	5	19	.
COc1cccc(CNc2ncc(C(=O)Nc3cc(OC)c(OC)c(OC)c3)c(C)n2)c1	55*	-7	1	-2	-9	57*	Full FLuc ctr=48*
Cc1cc2cc(CN(Cc3ccco3)S(=O)(=O)c3c(C)ccc4nsnc34)c(=O)[nH]c2cc1C	61*	28	19	17	16	54*	Full FLuc ctr=54*
OC(c1ccc(-c2ccccc2)cc1)c1ncc(-c2ccc(C(F)(F)F)cc2)[nH]1 (centres undefined)	.	.	5	.	.	.
Fc1c(F)c(F)c(/C=N/NC(=S)Nc2cccnc2)c(F)c1F	51*	-10	-1	-1	8	34	Full FLuc ctr=74*
SMILES	Mdm2-MdmX inh	TIM10 inh	MPTP block	tim23-1 inh	tim10-1 inh	Mdm2-MdmX conf	others
COc1ccc(OC)c(-c2csc(NC(=O)Cc3cc(OC)c(OC)c(OC)c3)n2)c1	2	12	4	5	-2	.
CC(C)[C@H](NC(=O)c1ccc(Cl)cc1)C(=O)Nc1cccc(S(=O)(=O)N2CCOCC2)c1	.	.	1	.	.	.
COc1cc(NCCCn2cnc3c(OC)ncnc32)cc(OC)c1OC	.	.	-2	.	.	.
O=[N+]([O-])c1cc(S(=O)(=O)Nc2ccccc2)ccc1-n1nnc2ccccc21	26	8	1	27	16	.
COc1ccc(/C=C/c2cc(-c3ccc(C)cc3)o[n+]2C)cc1	74*	9	11	2	22	96*	Full FLuc ctr=51*
Cc1ccccc1S(=O)(=O)Cc1ccc(C(=O)NCCCN2CCCC(C)C2)o1 (centres undefined)	3	21	0	22	23	.
CC(=O)N1N=C(c2cccc([N+](=O)[O-])c2)OC1c1ccc(Br)cc1 (centres undefined)	32	10	4	-4	15	.
CC[C@@H](NC(=O)[C@@H](Cc1ccccc1)NC(=O)CC[C@H]1O[C@@H](n2ccc(=O)[nH]c2=O)[C@H](O)[C@@H]1O)c1ccccc1	.	.	-2	.	.	.
CCc1c(C)nc2ccc(Br)cc2c1SCCC#N	67*	6	4	29	25	59*	Full FLuc ctr=23
OCC1OC(n2cnc3c(/C=C(\O)c4ccccc4)ncnc32)C(O)C1O (centres undefined)	.	.	2	.	.	.
COc1cccc(NC(=O)CSc2nc3c([nH]c4ccccc43)c(=O)n2C)c1	55*	-9	2	-18	17	10
CN(C)c1ccc(-c2csc(C(C)(O)c3cccc(F)c3)n2)cc1 (centres undefined)	.	.	13	.	.	.
CCOC(=O)C1CCN(S(=O)(=O)c2cccc(-c3cn4ccccc4n3)c2)CC1	9	27	1	21	15	.
CCOC(=O)[C@]12CCCC=C1N(CCc1ccc(OC)c(OC)c1)C(=O)[C@H](CC(=O)NCCCCc1ccccc1)C2	.	.	0	.	.	.
CCOC(=O)c1ccc(NC(=O)C2C3CCCCC32)cc1 (centres undefined)	-73	3	9	44	6	.
O=C(Nc1c2ccccc2nc2ccccc12)C(Cl)(Cl)Cl	62*	24	2	-8	-59	48*	Full FLuc ctr=34
CC(=O)Nc1ccc(Oc2nc(-c3ccccn3)nc3ccccc23)cc1	39	18	0	2	17	.
CCOc1ccc(C(=O)c2ccccc2C(=O)O)cc1OCC	2	9	-3	2	-3	.
O=C(NCCc1ccccc1)c1ccc(NC(=O)C2CCCC2)cc1	.	.	0	.	.	.
COCCCNC(=O)C[C@H]1C[C@H](C(=O)N2CCOCC2)[C@@]2(C)c3[nH]c4cc(CCC(=O)N(C)C)ccc4c3CCN2C1=O	64*	-7	-1	31	12	-24
CCCCN(C)CCNC(=O)c1cc(-c2cccnc2)nc2ccc(S(=O)(=O)N3CCC(C)CC3)cc12	96*	6	-1	-5	7	26
Cc1c(C(=O)OCCOC(C)C)[nH]c2c1C(=O)CC(c1ccco1)C2 (centres undefined)	64*	7	0	19	26	48*	Full FLuc ctr=86*
Cn1cc(C(=O)N/N=C/c2c(O)ccc3ccccc23)ccc1=O	79*	-21	0	-12	-15	72*	Full FLuc ctr=27
O=C(c1c[nH]c2ccccc12)C(Cl)c1ccccc1 (centres undefined)	79*	35	2	38	31	69*	Full FLuc ctr=52*
